Reference: ChEMBL document CHEMBL3988442, “University of Dundee, Small-Polar-MMV Screening Library” (2021)

test system: Trypanosoma cruzi; assay: Trypanosoma cruzi phosphomannomutase and mannose-1-phosphate guanylyltransferase assay; type: functional; parameters: scale not given: direction of the effect not stated beside the values; conditions: 10 µM

SMILES | Percent Effect [%]
CN(Cc1ccncc1)C(=O)Nc1cnn(CC2CCCO2)c1 (stereo not given) | -3.67
Cc1cccc(-c2ccc(C(=O)NCC3CCOC3)c(=O)[nH]2)c1 (stereo not given) | -0.472
COc1ccc(C2CCCN2C(=O)NCCNc2ncccn2)cc1 (stereo not given) | -7.83
Cc1cc(C)c2nc(CN3CC[C@@H](O)C3)cc(O)c2c1 | -1.16
CCOc1cccc(CNC(=O)NCC(O)c2cccc(F)c2)c1 (stereo not given) | 5.75
CN(C)C1CCN(C(=O)NCc2ccc(Cn3cncn3)cc2)CC1 | 9.85
Cc1nn(C)c(C)c1C1CCCN1C(=O)CCCn1cccn1 (stereo not given) | -6.07
O=C(NC1CCS(=O)(=O)C1)c1sccc1-c1ccc(F)cc1 (stereo not given) | -4.4
O=C(NCCn1ccnc1)c1cccc(F)c1 | -4.39
CCC(=O)N1Cc2nccn2CC(CN(C)Cc2cccnc2)C1 (stereo not given) | -4.72
Cc1nc(N2CCN(C(=O)c3ccc(O)cc3)CC2)c2cnn(C)c2n1 | -2.74
CCOC(=O)C1CCN(C(=O)Cn2ccc3cc(Br)ccc32)CC1 | 6.29
Cc1cccc(CN2C[C@@H]3CN(C(=O)c4ccsc4)C[C@@H]3C2=O)c1 | -3.25
CN(C)S(=O)(=O)c1ccc(OCCNCCn2cccn2)cc1 | -1.13
CN(C)S(=O)(=O)N1CCC2(CCCN(Cc3ccc(F)cc3)C2=O)C1 (stereo not given) | 5.16
CCOc1nnc(CN(C)C2CCCN(c3cccnn3)C2)s1 (stereo not given) | 7.5
Cc1cc(-c2nnn(CCC(N)=O)n2)ccc1F | 5.75
Cn1cc(C(=O)CC2CCCN2C(=O)c2cncc3ccccc23)cn1 (stereo not given) | 0.718
Cc1ccccc1CSCCn1nc2ccccn2c1=O | -2.06
Cn1ccnc1-c1cccc(NC(=O)NCCCO)c1 | 0.875

target: T1, Arginase-2, mitochondrial (Homo sapiens) (UniProt P78540); assay: in vitro enzyme assay to detect the production of urea directly proportional to the activity of Arginase II; type: functional; parameters: scale not given: in the data most compounds retested in dose-response had high values; conditions: 33.3 µM
T1 sequence (whole entry): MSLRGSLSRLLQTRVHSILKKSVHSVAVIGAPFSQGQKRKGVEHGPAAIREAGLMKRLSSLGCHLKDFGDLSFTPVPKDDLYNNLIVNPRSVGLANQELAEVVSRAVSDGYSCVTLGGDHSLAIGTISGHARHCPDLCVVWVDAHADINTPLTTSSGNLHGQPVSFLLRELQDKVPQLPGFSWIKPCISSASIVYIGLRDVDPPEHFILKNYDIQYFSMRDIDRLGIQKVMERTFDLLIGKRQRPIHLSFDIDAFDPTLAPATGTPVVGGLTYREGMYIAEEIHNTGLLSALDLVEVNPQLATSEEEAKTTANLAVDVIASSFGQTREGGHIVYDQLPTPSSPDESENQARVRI

SMILES | Percent Effect [%]
CCC1CN(c2nnc(C)c(C)c2C#N)CCO1 (stereo not given) | 1.15
COC(=O)c1ccccc1NC(=O)c1nc2ccccc2n(C)c1=O | 1.94
CCn1cnnc1C1CCN(C(=O)c2ccc(C(=O)OC)s2)CC1 | -0.356
COc1ccc(NC(=O)CNc2cccc3c2CCCC3)c(OC)c1 | -3.23
Cc1ccc(N2CCCC(NCc3cccc4c3OCCO4)C2)nn1 (stereo not given) | -2
Cc1nc(CN2C(=O)C[C@@H]3[C@@H]2CCN3C(=O)C2CCOCC2)cs1 | -5.19
Cc1cnn(CC2CCCCN2CCC(=O)Nc2cc(C)on2)c1 (stereo not given) | -1.07
COCC(=O)N1CCC2(CC1)COCCN2CCN(C)C | -50
CCc1n[nH]c(C2CN(Cc3nccn3CC)CCO2)n1 (stereo not given) | 6.53
CCOc1cccc(NS(=O)(=O)c2cc(C)c(C(=O)O)s2)c1 | 19.1
CCCNC(=O)c1sc(Nc2ccc(Cl)cn2)nc1C | -0.88
CC(C)c1ncc2c(n1)CN(Cc1nc(Cc3ccccc3)no1)CC2 | -2.77
CS(=O)(=O)NC1CCN(C(=O)NCCNc2ccccn2)CC1 | 3.14
OCC1CCCN1c1cc(NCc2ccc(Cl)s2)ncn1 (stereo not given) | -3.66
COc1cc(CCC(=O)NC2CC2)ccc1OCC(F)(F)F | 2.52
CCS(=O)(=O)c1ccc(N2CCC(NC(C)=O)CC2)cc1 | -1.04
CC(=O)c1cn(CCC(=O)N[C@H](C(=O)O)C(C)C)c2ccccc12 | -9.68
CCS(=O)(=O)c1ccc(N2CCC(NC(=O)c3cnn(C)c3)CC2)cc1 | -2.08

SMILES | Percent Effect [%]
Cc1nc[nH]c1-c1nc2cc(S(=O)(=O)N3CCCC3)ccc2n1C | 20
CCN(CCn1cccn1)Cc1nc(-c2ccccc2F)oc1C | -0.883
CN(Cc1ccncc1)C(=O)Nc1cnn(CC2CCCO2)c1 (stereo not given) | 0.952
Cc1cccc(-c2ccc(C(=O)NCC3CCOC3)c(=O)[nH]2)c1 (stereo not given) | -4.41
COc1ccc(C2CCCN2C(=O)NCCNc2ncccn2)cc1 (stereo not given) | 6.36
Cc1cc(C)c2nc(CN3CC[C@@H](O)C3)cc(O)c2c1 | -3.81
CCOc1cccc(CNC(=O)NCC(O)c2cccc(F)c2)c1 (stereo not given) | -6.01
CN(C)C1CCN(C(=O)NCc2ccc(Cn3cncn3)cc2)CC1 | -2.38
Cc1nn(C)c(C)c1C1CCCN1C(=O)CCCn1cccn1 (stereo not given) | 10.1
O=C(NC1CCS(=O)(=O)C1)c1sccc1-c1ccc(F)cc1 (stereo not given) | -0.248
O=C(NCCn1ccnc1)c1cccc(F)c1 | 0.36
CCC(=O)N1Cc2nccn2CC(CN(C)Cc2cccnc2)C1 (stereo not given) | 1.17
Cc1nc(N2CCN(C(=O)c3ccc(O)cc3)CC2)c2cnn(C)c2n1 | 1.6
CCOC(=O)C1CCN(C(=O)Cn2ccc3cc(Br)ccc32)CC1 | -0.88
Cc1cccc(CN2C[C@@H]3CN(C(=O)c4ccsc4)C[C@@H]3C2=O)c1 | 0
CN(C)S(=O)(=O)c1ccc(OCCNCCn2cccn2)cc1 | 1.5
CN(C)S(=O)(=O)N1CCC2(CCCN(Cc3ccc(F)cc3)C2=O)C1 (stereo not given) | 2.4
